{"source": "PubChem BioAssay AID686976", "about": "(The Scripps Research Institute Molecular Screening Center, 2013)", "note": "The campaign covered roughly 1,900 compounds. About 320 (17%) were called active. Rule as the data show it: active = inhibition above about 30%; inactive = the rest. These entries were drawn from the full list."}
{"test_system": "CCHF virus ovarian tumor domain protease (vOTU, L protein)", "experiment": "CCHFV vOTU protease inhibitors, confirmation, biochemical, Pep-AMC substrate, fluorescence (AID 686976)", "settings": "Recombinant CCHFV vOTU, at 11.5 µM, hits give high values"}
{"smiles": "COCCNC(=O)Nc1ccc2nc(-c3ccco3)c(-c3ccco3)nc2c1", "inhibition": "1.78% (inactive)"}
{"smiles": "COc1ccc(F)cc1C(=O)C1CCCN(C(=O)CCc2ccccn2)C1", "note": "(stereo unspecified)", "inhibition": "-14.7% (inactive)"}
{"smiles": "Cc1nnc(NC(=O)Nc2ccc(Cl)c(Cl)c2)s1", "inhibition": "-15.1% (inactive)"}
{"smiles": "COc1cc(NC(=O)COC(=O)c2ccc([N+](=O)[O-])s2)cc(OC)c1OC", "inhibition": "81.3% (active)"}
{"smiles": "Cc1oc2c(F)c(F)c(F)c(F)c2c1S(=O)(=O)Nc1cccc(C(F)(F)F)c1", "inhibition": "13.9% (inactive)"}
{"smiles": "Cc1ccc(S(=O)(=O)N2[C@@H](c3ccc(Br)cc3)C(C(=O)O)=C[C@H]2CC2CCCC2)cc1", "inhibition": "24.4% (inactive)"}
{"smiles": "Oc1c(C=Nc2cccc3nsnc23)ccc2ccccc12", "inhibition": "100% (active)"}
{"smiles": "Oc1ccc(N=Cc2c(O)ccc3ccccc23)cc1", "inhibition": "4.75% (inactive)"}
{"smiles": "CC(C(=O)Nc1ccccc1-c1ccccc1)N1CCOCC1", "note": "(stereo unspecified)", "inhibition": "-10.3% (inactive)"}
{"smiles": "COc1cccc(NC(=O)C(=O)c2cn(CC(=O)N3CCOCC3)c3ccccc23)c1", "inhibition": "0.94% (inactive)"}
{"smiles": "Oc1c(Cl)cc(Cl)c(Cl)c1Cc1c(O)c(Cl)cc(Cl)c1Cl", "inhibition": "31.2% (active)"}
{"smiles": "Cc1ccc(CSc2nc(-c3ccccc3)c(C#N)c(=O)[nH]2)cc1", "inhibition": "13.2% (inactive)"}
{"smiles": "COC(=O)[C@]12C[C@H](CC(=O)NCc3ccc(C)o3)C(=O)N(CCC3=CCCCC3)C1=C[C@H](C(C)(C)C)O[C@@H]2C", "inhibition": "9.58% (inactive)"}
{"smiles": "CCOc1cc(NC(=O)c2ccccc2C(=O)O)c(OCC)cc1NC(=O)c1ccccc1F", "inhibition": "-9.49% (inactive)"}
{"smiles": "Cn1c(=NC(=O)c2cnccn2)sc2ccccc21", "inhibition": "5.19% (inactive)"}
{"smiles": "CCCS(=O)(=O)NC(=O)C1(C)CCN(C(=O)c2sccc2C)C1", "note": "(stereo unspecified)", "inhibition": "-18.9% (inactive)"}
{"smiles": "Cc1ccnc(NS(=O)(=O)c2ccc(NC(=O)c3oc4ccccc4c3C)cc2)n1", "inhibition": "5.34% (inactive)"}
{"smiles": "O=C1C=C(NS(=O)(=O)c2ccccc2)C(=O)c2ccccc21", "inhibition": "15.4% (inactive)"}
{"smiles": "Cc1cc(C)cc(NC(=S)NCCc2c[nH]c3ccccc23)c1", "inhibition": "-3.11% (inactive)"}
{"smiles": "Nc1ccc(N=Nc2ccccc2Cl)c(N)n1", "inhibition": "8.04% (inactive)"}
{"smiles": "Cc1cccc(C)c1NC(=O)CNC(=O)c1c(C)nn(-c2ccccc2)c1C", "inhibition": "-17.8% (inactive)"}
{"smiles": "O=C(OCC(=O)c1cccs1)c1ccc([N+](=O)[O-])o1", "inhibition": "-0.43% (inactive)"}
{"smiles": "Cc1cc(C)c2c(=O)[nH]c(SCC(=O)Nc3ccc(Br)cc3)nc2n1", "inhibition": "-13.3% (inactive)"}
{"smiles": "CCn1nnnc1SCC(=O)Nc1ccc(N(C)C)cc1", "inhibition": "6.35% (inactive)"}
{"smiles": "O=S(=O)(Nc1ccc(O)c2ccccc12)c1ccc(OC(F)(F)F)cc1", "inhibition": "10.3% (inactive)"}
{"smiles": "CCNC(=S)N1CCN(c2ncccn2)CC1", "inhibition": "-9.28% (inactive)"}
{"smiles": "COc1cc2c(cc1OC)C(Cc1cc(OC)c(OC)cc1[N+](=O)[O-])=NCC2", "inhibition": "-18.3% (inactive)"}
{"smiles": "CN(C)c1ccc(N/C=C/C(=O)C(F)(F)F)cc1", "inhibition": "5.61% (inactive)"}
{"smiles": "COc1ccccc1C1C(C#N)=C(N)Oc2c1c(-c1ccccc1)nn2-c1ccccc1", "note": "(stereo unspecified)", "inhibition": "1.06% (inactive)"}
{"smiles": "O=C(COc1ccc(Cl)cc1)N1CCN(c2cccc(C(F)(F)F)c2)CC1", "inhibition": "-7.38% (inactive)"}
{"smiles": "Cc1ccc(S(=O)(=O)/N=C2\\C=C(NS(=O)(=O)c3ccc(C)cc3)C(=O)c3ccccc32)cc1", "inhibition": "38.1% (active)"}
{"smiles": "CCN(C[C@H]1N[C@@](CC)(C(=O)OC)[C@H]2C(=O)N(Cc3ccccc3)C(=O)[C@@H]12)S(=O)(=O)c1ccc(C(F)(F)F)cc1", "inhibition": "7.2% (inactive)"}
{"smiles": "O=C1Nc2ccc([N+](=O)[O-])cc2C1=Nc1cccc(CO)c1", "inhibition": "58.4% (active)"}
{"smiles": "COc1ccccc1N=Nc1c(O)[nH]c(=S)[nH]c1=O", "inhibition": "30.5% (active)"}
{"smiles": "Cc1ccc(OCc2nnc(SC/C=C/c3ccccc3)n2Cc2ccco2)cc1", "inhibition": "15.3% (inactive)"}
{"smiles": "Cc1cc(OC(C)C(=O)Nc2ccc(S(=O)(=O)Nc3onc(C)c3C)cc2)cc(C)c1Cl", "note": "(stereo unspecified)", "inhibition": "12.3% (inactive)"}
{"smiles": "COC(=O)[C@@]12C[C@@H](CC(=O)NCc3cccc(C(F)(F)F)c3)C(=O)N(Cc3ccco3)C1=CCC(C)(C)C2", "inhibition": "12.2% (inactive)"}
{"smiles": "Cc1nnc(SC(C)C(=O)Nc2ccc(S(=O)(=O)NC3CCCCC3)cc2)s1", "note": "(stereo unspecified)", "inhibition": "-7.87% (inactive)"}
{"smiles": "Cc1oc2c(c1C(=O)N1CCOCC1)C(=O)c1ccccc1C2=O", "inhibition": "41% (active)"}
{"smiles": "NC1=CC(=O)C(=O)c2cccnc21", "inhibition": "95.4% (active)"}
{"smiles": "CC(C)Oc1ccc(CN2CCC2(C)C(=O)NCc2ccc(C(F)(F)F)cc2)cc1", "note": "(stereo unspecified)", "inhibition": "8.85% (inactive)"}
{"smiles": "COCCn1nnnc1C(c1cc2ccc(OC)cc2[nH]c1=O)N1CCc2ccccc2C1", "note": "(stereo unspecified)", "inhibition": "20.7% (inactive)"}
{"smiles": "CCN(CC)C(=O)[C@@H]1C=C2c3cccc4[nH]c(Br)c(c34)C[C@H]2N(C)C1", "inhibition": "-5.37% (inactive)"}
{"smiles": "CC(C)Cn1c(N)c(C(=O)NCc2cccs2)c2nc3ccccc3nc21", "inhibition": "-76.7% (inactive)"}
{"smiles": "O=C1Nc2ccccc2-n2nnnc2C1N1CCN(c2cccc(C(F)(F)F)n2)CC1", "note": "(stereo unspecified)", "inhibition": "-5.01% (inactive)"}
{"smiles": "CCN(CC)CCCC(C)n1c2nc(=O)[nH]c(=O)c-2nc2cc(Cl)ccc21", "note": "(stereo unspecified)", "inhibition": "98.9% (active)"}
{"smiles": "CC(=O)N(C1=C(Cl)C(=O)c2ccccc2C1=O)c1ccc(C(=O)O)cc1", "inhibition": "101% (active)"}
{"smiles": "CCOC(=O)c1c(C)[nH]c2c1-c1ccccc1C(=O)C2=O", "inhibition": "98.7% (active)"}
{"smiles": "C=CCC[C@@H](CCCCC)OC(=O)/C=C/[C@@H](O)[C@H](O)C[C@H](O)CC=C", "inhibition": "-0.24% (inactive)"}
{"smiles": "CCCCCC(=O)N1C[C@H](O)[C@@H](n2cc(COC(=O)c3ccccc3)nn2)C[C@@H]1c1ccc(C)cc1", "inhibition": "7.84% (inactive)"}
{"smiles": "CCOC(=O)c1ccc(Nc2cc3ccccc3c(=O)[nH]2)cc1", "inhibition": "24.6% (inactive)"}
{"smiles": "Cc1coc2c(O)cc3c(c12)OC1(N2CCCCC2)C(=O)NCCCC31", "note": "(stereo unspecified)", "inhibition": "47.2% (active)"}
{"smiles": "CCN(CC)C(=O)C1=C(C)N(Cc2ccc(C(C)(C)C)cc2)C(=O)C(CC(=O)NCc2cccc3ccccc23)C1", "note": "(stereo unspecified)", "inhibition": "3.3% (inactive)"}
{"smiles": "Cc1cc(C(=O)N/N=C/c2ccc(O)c([N+](=O)[O-])c2)c(C)n1-c1ccc(F)cc1", "inhibition": "8.57% (inactive)"}
{"smiles": "CCc1ccc(OCC(=O)NCC(c2ccc(Cl)cc2)N2CCCCC2)cc1", "note": "(stereo unspecified)", "inhibition": "14.2% (inactive)"}
{"smiles": "Oc1ccc(/C=N/Nc2ccc(C(F)(F)F)cn2)cc1O", "inhibition": "-17.2% (inactive)"}
{"smiles": "COc1ccc(C(=O)/C=C/c2ccc(-c3ccccc3)cc2)cc1CSCC(=O)O", "inhibition": "0.4% (inactive)"}
{"smiles": "Oc1c(CN2CCN(c3ccc(F)cc3)CC2)cc(Cl)c2cccnc12", "inhibition": "-0.25% (inactive)"}
{"smiles": "CN1c2ccc(C=O)c3c(C=O)ccc(c23)N(C)C1(C)C", "inhibition": "-100% (inactive)"}
{"smiles": "CN1CCN(Cc2nc3cc(NC(=O)COc4ccc([N+](=O)[O-])cc4)ccc3n2C)CC1", "inhibition": "-12.5% (inactive)"}
{"smiles": "O=C(NC1CCCCC1)N1CCc2[nH]c3ccccc3c2C1", "inhibition": "-22.6% (inactive)"}
{"smiles": "O=C(O)c1ccccc1/C=N/Nc1ccc(S(=O)(=O)Nc2ccc(Cl)cc2)cc1[N+](=O)[O-]", "inhibition": "12.4% (inactive)"}
{"smiles": "CCN(CC)P(=O)(Oc1cccc(C)c1)N(CC)CC", "inhibition": "-12.8% (inactive)"}
{"smiles": "O=C(NC1=CC(=O)c2ccccc2C1=O)c1ccccc1", "inhibition": "99.3% (active)"}
{"smiles": "Clc1ccc(C2=CSC3=Nc4cccc5cccc(c45)N23)cc1", "inhibition": "94.7% (active)"}
{"smiles": "O=C(O)c1cc(S(=O)(=O)Nc2ccc3cn[nH]c3c2)ccc1Br", "inhibition": "-10.8% (inactive)"}
{"smiles": "COc1ccc(S(=O)(=O)/N=C2\\C=C(NS(=O)(=O)c3ccccc3)C(=O)c3ccccc32)cc1", "inhibition": "33% (active)"}
{"smiles": "CCN(CC(=O)Nc1c(F)cccc1F)C(=O)c1cnc(C)cn1", "inhibition": "2.27% (inactive)"}
{"smiles": "CCOC(=O)N1CCC(c2cc(=O)n(-c3ccccc3)[nH]2)CC1", "inhibition": "-6.72% (inactive)"}
{"smiles": "O=C(NCc1ccc(F)cc1)c1cc(C2CCCCN2C(=O)C2CCCCC2)on1", "note": "(stereo unspecified)", "inhibition": "-10.2% (inactive)"}
{"smiles": "Cc1ccccc1-n1c(SCC(=O)Nc2cccc3ccccc23)nc(O)cc1=O", "inhibition": "-11.1% (inactive)"}
{"smiles": "CCOc1ccc(C(=O)Nc2ccc(S(=O)(=O)NCC3CCCO3)cc2)cc1OCC", "note": "(stereo unspecified)", "inhibition": "-7.98% (inactive)"}
{"smiles": "CCc1ccc2c(c1)NC(=O)C2(C)Cc1ccc(OC(F)(F)F)cc1", "note": "(stereo unspecified)", "inhibition": "3.85% (inactive)"}
{"smiles": "CN(C)N1C(N)=C(C#N)C(c2ccc(Br)cc2)C2=C1CCCC2=O", "note": "(stereo unspecified)", "inhibition": "-25.8% (inactive)"}
{"smiles": "COc1ccc(C(N)c2csc(NC(=O)Nc3cccc(C(F)(F)F)c3)n2)cc1", "note": "(stereo unspecified)", "inhibition": "-16.9% (inactive)"}
{"smiles": "CC(C)(C)c1ccc(S(=O)(=O)NCC2CCN(C(=O)C(=O)c3cc4ccccc4o3)CC2)cc1", "inhibition": "-5.86% (inactive)"}
{"smiles": "COc1ccc2c(c1)c(=Cc1ccc(N(C)C)cc1)c1cc(-c3ccccc3)[n+](C)n12", "inhibition": "-15.8% (inactive)"}
{"smiles": "CCOC(=O)c1ccc(NC(=O)c2nc[nH]c2C(=O)N[C@@H](CCCCNC(=O)OC(C)(C)C)C(=O)OC(C)(C)C)cc1", "inhibition": "12.5% (inactive)"}
{"smiles": "Oc1ccc(CNc2ccccc2O)cc1", "inhibition": "-5.66% (inactive)"}
{"smiles": "CC1=NN(c2ccc(Cl)c(C(=O)O)c2)C(=O)/C1=C/c1ccc(-c2ccccc2[N+](=O)[O-])o1", "inhibition": "5.11% (inactive)"}
{"smiles": "O=C(NCCc1ccc(Cl)cc1Cl)c1cc([N+](=O)[O-])c[nH]c1=O", "inhibition": "-6.11% (inactive)"}
{"smiles": "CC1CCCCC12NC(=O)N(CC(=O)OCC(=O)NCc1ccc(F)cc1)C2=O", "note": "(stereo unspecified)", "inhibition": "-0.61% (inactive)"}
{"smiles": "O=C1NC(c2ccc(-c3ccccc3[N+](=O)[O-])o2)C(C(=O)c2ccc(Cl)cc2)C(O)(C(F)(F)F)N1", "note": "(stereo unspecified)", "inhibition": "34.9% (active)"}
{"smiles": "Oc1ccc(N=Cc2sc3ccccc3c2Cl)cc1", "inhibition": "-0.82% (inactive)"}
{"smiles": "CC(=O)N1CCN(c2ccc(NCc3ccc(C(C)C)cc3)cc2)CC1", "inhibition": "-11.5% (inactive)"}
{"smiles": "O=C(Nc1cccc(S(=O)(=O)N2CCCCC2)c1)c1ccc2c(c1)OCO2", "inhibition": "-5.32% (inactive)"}
{"smiles": "COc1ccc(C(=O)COC(=O)c2ccc([N+](=O)[O-])s2)cc1OC", "inhibition": "12.4% (inactive)"}
{"smiles": "CCCSc1nc(NCc2ccco2)c2c3c(sc2n1)COC(C)(CC)C3", "note": "(stereo unspecified)", "inhibition": "-14.8% (inactive)"}
{"smiles": "COc1ccc2c(c1)C(C)=CC(C)(C)N2C(=O)Nc1ccccc1", "inhibition": "-94.5% (inactive)"}
{"smiles": "COc1ccccc1CNS(=O)(=O)c1cc2c3c(c1)CCC(=O)N3CCC2", "inhibition": "-12.5% (inactive)"}
{"smiles": "COc1ccc(NC(=O)C[C@H]2C(=O)N(CCc3ccccc3)C[C@@H]2C)cc1", "inhibition": "-25.5% (inactive)"}
